Source: PubChem BioAssay (National Center for Advancing Translational Sciences (NCATS))
HCV inhibitor – qHTS Assay for Inhibitors of Hepatitis C Virus (HCV); actives 3.4% (n = 340,000); Potency, µM (highest dose often 41.8 µM), for the others: at the top dose activity change, negative = inhibition, usual class: inhibitors; AID 651820, 2012; Huh7.5.1 HCVcc-Cre infection, luciferase reporter, 44 h; note: potency is the fitted concentration of half-maximal effect
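A cell-based infection assay in which seeded cells (1,000 per well) receive test compound after 4 h, are inoculated with HCVcc-Cre at approximately 0.5 moi, and are incubated 44 h before luminescence detection.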
HCMV antiviral – qHTS Assay for inhibitors of the human cytomegalovirus (HCMV); activity change, negative = inhibition, % at 57.5 µM; actives 4.5% (n = 410,000); HFF cells, HCMV-luciferase reporter, 72 h; stronger effect = lower value; in the data active = activity change below about -60%; inconclusive = no clear call, values can overlap the other calls; inactive = above about -39%
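Two-dose cell screen: HFF monolayers treated with compounds and infected with luciferase-expressing HCMV at 1 PFU/cell, 72 h at 37C, then lysed for luciferase measurement.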
FBPA Giardia inh – qHTS Assay for Inhibitors of Fructose-1,6-bisphosphate Aldolase from Giardia Lamblia. A8B2U2. purified Giardia FBPA. Potency, µM (doses to about 59.6 µM), inactives show at the top dose activity, negative = inhibition, actives largely listed as inhibitors. actives 0.71% (n = 290,000). AID 2451, 2010; note: potency is the fitted concentration of half-maximal effect; nearly all actives have a fitted effect of over 55% in size
Target sequence (A8B2U2 whole entry, looked up): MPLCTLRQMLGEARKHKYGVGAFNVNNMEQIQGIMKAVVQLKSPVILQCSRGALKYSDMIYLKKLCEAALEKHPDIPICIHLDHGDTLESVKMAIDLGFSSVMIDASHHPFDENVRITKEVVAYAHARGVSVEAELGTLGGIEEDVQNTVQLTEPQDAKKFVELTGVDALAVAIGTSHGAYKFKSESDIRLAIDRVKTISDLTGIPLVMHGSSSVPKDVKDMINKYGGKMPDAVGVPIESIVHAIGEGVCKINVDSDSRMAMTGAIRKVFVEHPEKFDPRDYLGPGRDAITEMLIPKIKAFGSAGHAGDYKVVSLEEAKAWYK
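Giardia FBPA (40 nM reagent) was preincubated 10 min at RT with compound (up to 57.5 uM final), then substrate plus GAPDH/TPI/NAD/arsenate coupling system with diaphorase/resazurin was added; resorufin fluorescence (525/598 nm) was read after 20 min.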
FMDV inh – High Throughput Screening for Foot and Mouth Disease Virus Antivirals | FMDV antiviral cell-based qHTS | Potency, µM (titrated, usually from 57.9 µM), for the others: top-dose activity change, negative = inhibition, actives largely listed as inhibitors | actives 1.2% (n = 410,000); calls by dose curve; tested in HEK293T cells; note: read-out not given here; potency is the fitted concentration of half-maximal effect; nearly all actives have a fitted effect of over 45% in size
VACV mCherry inh – qHTS for Stage-Specific Inhibitors of Vaccinia Orthopoxvirus: mCherry Reporter Primary qHTS; Vaccinia virus mCherry reporter infection, fluorescence; Potency, µM (top dose mostly 36.5 µM), for the others: top-dose activity change, negative = inhibition, hits mostly inhibitors; actives 0.63% (n = 310,000); calls by dose curve; tested in A549 cells; note: potency is the fitted concentration of half-maximal effect; nearly all actives have a fitted effect of over 35% in size
Vaccinia Venus – qHTS for Stage-Specific Inhibitors of Vaccinia Orthopoxvirus: Venus Reporter Primary qHTS. Vaccinia virus Venus reporter expression, fluorescence. actives 0.46% (n = 330,000). Potency, µM (highest dose often 36.5 µM), for inactives: top-dose activity change, negative = inhibition, hits mostly inhibitors. AID 720580, 2013; calls by dose curve; tested in A549 cells; note: potency is the fitted concentration of half-maximal effect; nearly all actives have a fitted effect of over 30% in size
* = called active by the depositor; i = inactive; ? = inconclusive; . = no result given; + = active, no number; ! = a repeat was not active; [ ] = remark or other dose. Most compounds without a hit are left out; they make up all but 7.5% or so of the library. Unless noted, calls come from the whole dose curve; as a rule, active = well fitted curve in the direction sought with a large enough effect; inconclusive = small, poorly fitted or top-dose-only effect, or another doubt; inactive = no such curve, though single readings can be large; an effect the other way counts as inactive or inconclusive. % is set by controls: 0 for no effect and ±100 for the full control effect.

SMILES	HCV inhibitor	HCMV antiviral	FBPA Giardia inh	FMDV inh	VACV mCherry inh	Vaccinia Venus
CCN(CC)C(=O)CSc1nnc2nnc3cc(Cl)ccc3n12	-16%	-28	-15%	-11%	-55%	?
O=C(O)c1ccc(N2CCCCC2)cc1	-1%	-6	2%	-7%	.	.
COC(=O)c1cc(NC(=O)CC2SC(=Nc3ccccc3)N(CCc3c[nH]c4ccccc34)C2=O)cc(C(=O)OC)c1 (centres undefined)	4.5µM*	26	-7%	-16%	-13%	?
Nc1nc(N)c2cc(Sc3ccc(Cl)cc3)ccc2n1	.	-77*	.	-18%	?	6.3µM*
Cc1ncc(CO)c2c1Oc1nc(-c3ccccc3)nc(SCC(=O)N3CCOCC3)c1C2	?	-33	.	-19%	-7%	3%
CN(c1ccc(OCC(=O)Nc2ccccc2C(=O)O)cc1)S(=O)(=O)c1ccc(Cl)cc1	-8%	-82*	.	-1%	i	-7%
CCn1c(=NC(=O)CS(=O)(=O)c2ccc(F)cc2)sc2cccc(OC)c21	?	?	.	?	-10%	-19%
CCOc1ccc(-n2nc(C(=O)NC3CCCCC3)c3ccccc3c2=O)cc1	1%	-5	7%	-3%	.	.
COc1ccc(C=C(C(C)=O)C(C)=O)cc1OC	3%	25	4%	28µM*	.	.
Cc1ccc(NC(=O)c2ccccc2-c2ccc(C(F)(F)F)cc2)cc1S(=O)(=O)N1CCOCC1	?	-36	1%	30%	-22%	-18%
COc1ccc(C(=O)NCc2nnc(SCC(=O)Nc3cc(Cl)ccc3OC)o2)cc1	-2%	-29	-2%	7%	.	.
CCOc1ccccc1C(=O)Nc1ccc2nc3c(c(Nc4ccc(OC)c(OC)c4)c2c1)CCCC3	.	-103*	.	?	-30%	?
COc1ccccc1NS(=O)(=O)c1ccc(N/N=C(\C)C(C)C)c([N+](=O)[O-])c1	?	-61*	0%	-10%	-27%	-27%
CC1CCN(S(=O)(=O)c2ccc3c(ccc(=O)n3CC(=O)NCc3ccccc3)c2)CC1	.	10	.	-13%	-21%	-11%
O=C(Nc1ccc2nccnc2c1)Nc1ccccc1Cl	-23%	-35	?	13%	i	-12%
C[C@@H](CC#N)CN1CC[C@H](C(C)(C)C)CCC1=O	4%	-16	?	-1%	i	-4%
Cc1cnc(SCc2ccccn2)nc1C1CCCN(C(=O)c2scc3c2CCCC3)C1 (centres undefined)	.	.	.	16µM*	?	?
COc1cc(OC)cc(C(=O)Nc2cc(C)nn2-c2ccccc2)c1	-28%	-22	-2%	21%	i	3%
O=C(COc1ccccc1)N1c2ccccc2Sc2ccccc21	?	-39	-2%	-17%	i	11%
CCOC(=O)C1CCN(C(=O)c2cc(S(=O)(=O)N3CCOCC3)ccc2C)CC1	11%	-2	.	-7%	.	.
Clc1cccc(Nc2ncnc3c2cnn3-c2ccccc2)c1	11µM*	-32	?	3%	?	?
O=S(=O)(c1ccccc1)N1CCC2(CCN(c3ncccn3)CC2)CC1	.	.	0%	?	.	.
O=C(CNC(=O)c1cccc(S(=O)(=O)N2CCc3ccccc32)c1)Nc1ccccc1Br	?	-83*	.	52%	?	7%
COc1ccc(OC)c(CNC(=O)CCCn2ccc3cc(S(=O)(=O)N4CCCC4)ccc32)c1	10µM*	-38	-14%	?	-24%	-25%
Cc1cccc2c(C(=O)N3CCN(C(=O)c4ccco4)CC3)cc(-c3cccc(Br)c3)nc12	?	-64*	-6%	18µM*	i	-22%
SMILES	HCV inhibitor	HCMV antiviral	FBPA Giardia inh	FMDV inh	VACV mCherry inh	Vaccinia Venus
Cc1ccc(Cn2nc3c(cc2=O)CCc2ccccc2-3)cc1	14µM*	-10	-5%	35%	.	.
Cc1nc(Oc2ccccc2)c2oc3ccccc3c2n1	?	?	3%	-20%	?	?
COCCN1C(=O)COc2ccccc2C1C(=O)NC1CCCCC1 (centres undefined)	.	5	.	0%	21%	5%
Cc1ccc(CS(=O)(=O)Cc2ccc(C(=O)NCc3cccs3)o2)cc1	-4%	-89*	1%	-23%	0%	-3%
O=c1cc(-c2cccc(O)c2)oc2ccc(O)cc12	.	.	6%	36%	-9%	-18%
COc1ccc(NC(C)=O)cc1NC(=O)c1cccc(S(=O)(=O)N2CCc3ccccc32)c1	10µM*	-1	.	-24%	.	.
O=C(c1ccc(F)c(S(=O)(=O)N2CCOCC2)c1)N1CCN(c2ccc(F)cc2)CC1	19%	-65*	.	-18%	.	.
NC(=O)CCC1NC(=S)N(Cc2ccccc2)C1=O (centres undefined)	2%	-67*	-4%	-14%	-1%	-12%
Cc1cccc(C)c1OCC(=O)Nc1cccc(S(=O)(=O)N2CCCC2)c1	8.9µM*	-24	.	-12%	-28%	-21%
NNc1nnc2c3cc(F)ccc3n(CCc3ccccc3)c2n1	?	-94*	-2%	-10%	?	-2%
CCOC(=O)CNC(=O)C1c2cc(OC)c(OC)cc2C(=O)N(C)C1c1ccccc1F (centres undefined)	2%	40	-16%	-11%	.	.
CCc1nn(CCCC(=O)NCc2ccccc2Br)c(=O)c2cc3occc3n12	38%	-68*!	5%	-13%	-13%	-14%
CCN1CCN(Cc2ccc(NC(=O)c3cc(NC(=O)c4nccnc4N)cc(OC)c3)cc2C(F)(F)F)CC1	-20%[8.37 µM]	-1	0%	-10%	-1%	-16%
COc1ccccc1/C=C/c1nc(C#N)c(NCC(C)C)o1	.	-70*	.	-4%	i	-8%
COC(=O)c1cc(=O)n(-c2ccc(F)cc2)c(=Nc2ccc(F)cc2)s1	?	64	-4%	22µM*	?	?
CCn1nc(C)c(NS(=O)(=O)c2ccc(C)cc2)c1C	?	-74*	3%	-22%	-27%	-19%
O=C(c1ccc2c(c1)N(Cc1cccc(Cl)c1)C(=O)c1ccccc1S2(=O)=O)N1CCN(c2ccccn2)CC1	14µM*	-84*	-2%	-6%	.	.
COc1ccc(/C(C)=N/N=C(N)N)c(O)c1	-9%	0	-15%	-16%	-5%	-4%
COC(=O)Cn1c(=NC(=O)c2ccc3c(c2)OCCO3)sc2ccccc21	.	-16	.	27%	-7%[7.34 µM]	-6%[7.34 µM]
